# Measured values from PubChem BioAssay AID1053125 (Broad Institute, 2014).
# Results with a measured potency or affinity are listed apart. Unmarked numbers belong to inactive results.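 Rule for the calls: active = viability loss whose fitted half-maximal concentration is at most twice the top valid tested dose; inconclusive = flat curve with 30 to 70% loss, or poor fit; inactive = the rest.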
# Test: viability loss in HepG2 liver cells – cell-based, ATP luminescence, cherry-pick, set 6, cytotoxicity control, dose response (AID 1053125);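 note: negative values mean loss of viability signal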
# Settings: ATP luminescence (CellTiter-Glo), 72 h; series mostly up to 26 µM; activity change, negative = cytotoxicity: at the top concentration
row,SMILES,"activity change, negative = cytotoxicity"
1,O=C(c1ccc(F)cc1)C1CCN(C(=O)Nc2ccccc2Cl)CC1,-1.49%
2,O=C(NS(=O)(=O)c1ccc(Cl)s1)c1ccccc1,-5.86%
3,COc1ccc(CCN=C(N)NS(=O)(=O)c2ccc(F)cc2)cc1,-13.1%
4,Cn1cc(C(c2ccccc2OCC(=O)O)c2cn(C)c3ccccc23)c2ccccc21,15.3%
5,CCOC(=O)c1cc(-c2ccccc2)sc1NC(=O)CSc1nnc(N)s1,11.4%
6,CCOC1=NN(c2ncc(C(F)(F)F)cc2Cl)C(=O)C1,-7.01%
7,O=C(CCc1c[nH]c2ccccc12)OCC(=O)c1ccccc1,-4.54%
8,Nn1c(SCC(=O)N2CCCC2)nnc1-c1cccs1,-0.141%
9,Clc1ccccc1C1=CC(c2ccco2)n2ncnc2N1 (centres undefined),-9.12%
10,CC(C)(C)c1csc(N/N=C/c2ccc(O)cc2)n1,41.1%
11,Cc1ccc(S(=O)(=O)CCC(=O)OCC(=O)Nc2cccc(S(=O)(=O)N3CCCCC3)c2)cc1,-2.25%
12,Cc1c(C(=O)NCc2ccc(Cl)c(Cl)c2)sc(=O)n1Cc1cccc(F)c1,-9.25%
13,NC(=O)c1c(NC(=O)Cc2ccccc2)sc2c1CCN(Cc1ccccc1)C2,-10.1%
14,Cc1c(Nc2c3ccccc3nc3ccccc23)c(=O)n(-c2ccccc2)n1C,-6.17%
15,CCOC(=O)C1CCCN(CCCc2ccccc2)C1 (centres undefined),-13.1%
16,CCN(CC)CCN1C2=C(C(=O)CC(C)(C)C2)C(c2cccc(F)c2)C2=C1CC(C)(C)CC2=O,-3.85%
17,CCn1c(=N)c(S(=O)(=O)c2ccccc2)cc2c(=O)n3ccccc3nc21,-12.9%

row,SMILES,"activity change, negative = cytotoxicity"
1,Cc1ccc(-n2nnnc2CNC(=O)C(=O)c2c[nH]c3ccccc23)cc1C,-9.06%
2,COc1ccc(S(=O)(=O)Cc2ccc(C(=O)N3CCN(Cc4ccccc4)CC3)o2)cc1,13.9%
3,CC(C)CCN(CCC(C)C)CC(O)Cn1c2ccccc2c(=O)c2ccccc21 (centres undefined),-16%
4,COCCCOc1cc(NCc2ccccc2)c2ncn(C(C)C)c2c1,5.95%
5,Cc1ccc2c(c1)-c1c(cnn1CC(=O)Nc1ccccc1N1CCN(C)CC1)CO2,-11.7%
6,O=c1[nH]c2ccccc2nc1/C=C/c1ccccc1,-10.8%
7,Cc1cccn2c(=O)c3cc(C(=O)NCCN4CCOCC4)c(=N)n(CCc4ccccc4)c3nc12,1.54%
8,CC1CCN(C(=O)COc2cccc3c2CCN(Cc2ccccc2)C3=O)CC1,-18.4%
9,CCCOc1ccc(NC(=O)c2c(-c3ccccc3)noc2C)cc1,-6.96%
10,CC(C)c1ccc(/C=C2\Oc3c(ccc(O)c3CN3CCN(C)CC3)C2=O)cc1,3.11%
11,Cc1cccn2c(=O)c3cc(C(=O)NCCN4CCOCC4)c(=N)n(Cc4ccc(F)cc4)c3nc12,22.3%
12,CSCCC1(C(=O)O)NC(c2ccccc2O)C2C(=O)N(C(C)C)C(=O)C21 (centres undefined),4.52%
13,CCCn1c(=N)c(S(=O)(=O)c2ccccc2)cc2c(=O)n3ccccc3nc21,-9.82%
14,CCOc1ccc2nc(NCCNC(=O)CC)c(C#N)cc2c1,5.54%
15,COc1cc(C(=O)NCCCNc2nc3c(C)cc(C)cc3cc2C#N)cc(OC)c1OC,-12%
16,CCN(CC)c1ccc2cc(C#N)c(=O)oc2c1,3.25%
17,Cn1cnc(S(=O)(=O)Nc2ccc(OC(F)(F)F)cc2)c1,-6%
